From PubChem BioAssay
Activity calls are given as the source filed them. How the calls were made is not given here.

biological target: Pantothenate synthetase (Mycobacterium tuberculosis (strain ATCC 25618 / H37Rv)) (UniProt P9WIL5); assay: Recombinant Mtb pantothenate synthetase (PanC) inhibitors, coupled enzyme, confirmatory (AID 375); settings: coupled enzyme assay; at 10 µM, stronger effect = higher value;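 further: 0% = full reaction with vehicle and 100% = no enzyme background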
Sequence (P9WIL5 whole entry, looked up): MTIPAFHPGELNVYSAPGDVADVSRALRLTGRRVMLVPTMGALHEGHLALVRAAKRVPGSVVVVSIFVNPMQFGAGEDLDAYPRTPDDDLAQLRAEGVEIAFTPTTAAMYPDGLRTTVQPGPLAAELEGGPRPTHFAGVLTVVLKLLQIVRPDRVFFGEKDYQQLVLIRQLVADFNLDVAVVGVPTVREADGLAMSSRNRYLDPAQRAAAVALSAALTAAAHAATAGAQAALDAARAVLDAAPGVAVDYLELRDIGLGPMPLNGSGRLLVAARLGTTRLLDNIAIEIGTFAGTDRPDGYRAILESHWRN

Row | Compound | inhibition
1 | O=C(CN(c1ccccc1)S(=O)(=O)c1ccccc1)N1CCN(Cc2ccc3c(c2)OCO3)CC1 | 0% (inactive)
2 | Cc1cccc(-n2nc3c(c2NC(=O)CCC2CCCCC2)CS(=O)C3)c1C (stereo not given) | 3% (inactive)
3 | Cc1noc(C)c1S(=O)(=O)N1CCC(C(=O)Nc2ccccn2)CC1 | 4% (inactive)
4 | O=C(CCCn1c(=S)[nH]c2cc3c(cc2c1=O)OCO3)N1CCN(c2ccccc2F)CC1 | 0% (inactive)
5 | Cc1[nH]n2c(=O)cc(Cc3ccccc3)nc2c1C#N | 0% (inactive)
6 | CNC(=O)CSc1nc2c(c(=O)n(C)c(=O)n2C)n1Cc1ccc(C)cc1 | 0% (inactive)
7 | CCn1c(-c2cc(Br)ccc2O)n[nH]c1=S | 0% (inactive)
8 | CCSc1nnc(NC(=O)CSc2ncccn2)s1 | 0% (inactive)
9 | O=S(=O)(NCc1cn2ccsc2n1)c1ccc2c(c1)OCCO2 | 0% (inactive)
10 | O=C(CN1C(=O)CSC1=O)N1CCc2ccccc2C1 | 3% (inactive)
11 | CCOC(=O)c1ccc(NS(=O)(=O)c2ccc3c(c2)CCCN3C(C)=O)cc1 | 0% (inactive)
12 | Cc1cc(-c2nc3ncccc3o2)ccc1N | 0% (inactive)
13 | O=C(OCC(=O)c1c[nH]c2ccccc12)C1=COCCO1 | 0% (inactive)
14 | COc1ccc(C/C(N)=N/n2cnnc2)cc1Cl | 0% (inactive)
15 | O=C(CCn1[nH]c(=O)c2ccccc2c1=O)NCCO | 0% (inactive)
16 | COc1ccccc1N1CCN(C(=O)C2CCN(S(=O)(=O)c3ccc(F)cc3)CC2)CC1 | 0% (inactive)
17 | CS(=O)(=O)N(Cc1ccccc1)c1ccc(C(=O)N2CCOCC2)cc1 | 0% (inactive)
18 | Cc1ccccc1NC(=O)C1CC(=O)N(c2ccccc2F)C1 (stereo not given) | 1% (inactive)
19 | Cc1ccccc1-c1nc2ccccc2c(=O)n1C1CCS(=O)(=O)C1 (stereo not given) | 0% (inactive)
20 | CC1CCc2nn(CC(=O)NCCN3CCOCC3)cc2C1 (stereo not given) | 0% (inactive)

Row | Compound | inhibition
21 | N#Cc1cc2sc3nnc(-c4ccncc4)n3c2cc1C#N | 0% (inactive)
22 | CCn1cc(S(=O)(=O)CC(=O)Nc2ccc(OC)cc2)c2ccccc21 | 1% (inactive)
23 | CC(O)CN1C(=O)C(CC(=O)Nc2ccc(Cl)cc2)SC1=Nc1ccccc1 (stereo not given) | 0% (inactive)
24 | NC(=O)N1c2ccccc2C=Cc2ccccc21 | 0% (inactive)
25 | O=c1cc(CSc2ccccn2)c2ccccc2[nH]1 | 3% (inactive)
26 | CC1(C2(O)CC(c3ccccc3)ON2)CCCCC1 (stereo not given) | 2% (inactive)
27 | S=c1[nH]nc(Cc2ccccc2)n1-c1ccccc1 | 1% (inactive)
28 | Cc1ccc(-c2cc(C(=O)O)n[nH]2)o1 | 0% (inactive)
29 | CCc1ccc(NS(=O)(=O)c2cccs2)cc1 | 0% (inactive)
30 | C=CCn1c(SCc2ccc(C#N)cc2)nnc1-c1cccc(Cl)c1 | 1% (inactive)
31 | Fc1ccc(-c2nnc3ccc(N4CCCC4)nn23)cc1 | 1% (inactive)
32 | Cc1cc(C)c(NC(=O)CSc2nc3c(c(=O)n2C)SC(C)C3)c(C)c1 (stereo not given) | 0% (inactive)
33 | CC(C)(C)NC(=O)Nc1ccccc1C(N)=O | 5% (inactive)
34 | O=C(NC1=NCCS1)NC12CC3CC(CC(C3)C1)C2 | 2% (inactive)
35 | Cc1ccc(-c2cc(C(F)F)nc(NCC3CCCO3)n2)cc1 (stereo not given) | 3% (inactive)
36 | CN(C(=O)c1c(Cl)nc2sccn12)C1CCCCC1 | 0% (inactive)
37 | O=S(=O)(Nc1ccn(-c2ccccc2)n1)c1ccc(Br)cc1 | 0% (inactive)
38 | CCOC(=O)C(C)(C)Sc1nc2c(cnn2-c2ccc(C)cc2)c(=O)[nH]1 | 0% (inactive)
39 | COc1ccc(-c2noc(CCC(=O)NCCCN3CCC(Cc4ccccc4)CC3)n2)cc1 | 0% (inactive)
40 | CCN1CCN(Cc2nc3c(c(=O)[nH]c(=O)n3C)n2Cc2ccccc2Cl)CC1 | 2% (inactive)
